The record followed here is the supplement of paper PMC8975748.

Counter-ions that a name gives are not always drawn. ± gives the standard deviation of the averaged measurements.

Experiment [1] relates to Saccharomyces cerevisiae BY4741 SeMeCo community. As to the kind of experiment: mean cell size (pixel area) (pixels); higher = larger cells. Conditions: 10 µM; 24 h; SM minimal medium. The essentials: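 Drug was acoustically predosed into 384-well plates to a final 10 µM in SM medium, and each well received 70 µl of Saccharomyces cerevisiae BY4741 diluted to OD600 = 0.3 from an overnight preculture at OD600 = 1.0. This four-plasmid fluorescent community carries one fluorescent marker per plasmid, and each plasmid complements one auxotrophy. After 24 h, the cells were fixed with paraformaldehyde and imaged by automated confocal microscopy, and Harmony analysis yielded mean cell pixel area per well. Each value is averaged over 3 replicates. Same SeMeCo high-content imaging drug screen: Selleck FDA-approved drugs at 10 µM, 24 h in SM medium, 384-well plates, 3 replicates.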

Experiment [2] shares this test system. As to the kind of experiment: z-score of prototroph abundance vs DMSO median; higher = larger share of this subpopulation than in DMSO controls. The conditions noted are these: 10 µM; 24 h; SM minimal medium; subpopulation (auxotrophy): Prototroph. The essentials:
(§1)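 A Saccharomyces cerevisiae BY4741 community carried four plasmids, each restoring one auxotrophy and encoding a distinct fluorescent protein. It was pre-grown overnight to OD600 1.0, diluted to 0.3, and 70 µl was added to 384-well plates acoustically predosed with library drugs (10 µM final), then grown 24 h in minimal SM medium. Cells were paraformaldehyde-fixed and imaged by automated confocal microscopy, with single-auxotroph fluorescent strains setting thresholds and autofluorescence correction. Each subpopulation's abundance was scored as a z-score against the vehicle-well median.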

Experiment [3] has the same test system. Put plainly: z-score of subpopulation abundance vs DMSO median, subpopulation auxotrophic for M; higher = larger share of this subpopulation than in DMSO controls. The conditions noted are these: 10 µM; 24 h; SM minimal medium; subpopulation (auxotrophy): M. The method in brief: as §1
For experiment [4] the test system is unchanged. Put plainly: z-score of subpopulation abundance vs DMSO median, subpopulation auxotrophic for L; higher = larger share of this subpopulation than in DMSO controls. Conditions: 10 µM; 24 h; SM minimal medium; subpopulation (auxotrophy): L. The method in brief: as §1
Experiment [5] has the same test system. As to the kind of experiment: z-score of subpopulation abundance vs DMSO median, subpopulation auxotrophic for U; higher = larger share of this subpopulation than in DMSO controls. The conditions noted are these: 10 µM; 24 h; SM minimal medium; subpopulation (auxotrophy): U. The essentials: as §1
The test system is the same in experiment [6]. Put plainly: z-score of subpopulation abundance vs DMSO median, subpopulation auxotrophic for H; higher = larger share of this subpopulation than in DMSO controls. The conditions noted are these: 10 µM; 24 h; SM minimal medium; subpopulation (auxotrophy): H. The essentials:
as §1

For experiment [7] the test system is unchanged. Put plainly: z-score of subpopulation abundance vs DMSO median, subpopulation auxotrophic for LU; higher = larger share of this subpopulation than in DMSO controls. The conditions noted are these: 10 µM; 24 h; SM minimal medium; subpopulation (auxotrophy): LU. The essentials: as §1
For experiment [8] the test system is unchanged. Put plainly: z-score of subpopulation abundance vs DMSO median, subpopulation auxotrophic for HM; higher = larger share of this subpopulation than in DMSO controls. Conditions: 10 µM; 24 h; SM minimal medium; subpopulation (auxotrophy): HM. The essentials:
as §1

Experiment [9] has the same test system. As to the kind of experiment: z-score of subpopulation abundance vs DMSO median, subpopulation auxotrophic for HU; higher = larger share of this subpopulation than in DMSO controls. The conditions noted are these: 10 µM; 24 h; SM minimal medium; subpopulation (auxotrophy): HU. The essentials: as §1
Experiment [10] has the same test system. Put plainly: z-score of subpopulation abundance vs DMSO median, subpopulation auxotrophic for UM; higher = larger share of this subpopulation than in DMSO controls. Conditions: 10 µM; 24 h; SM minimal medium; subpopulation (auxotrophy): UM. The method in brief:
as §1

For experiment [11] the test system is unchanged. As to the kind of experiment: z-score of subpopulation abundance vs DMSO median, subpopulation auxotrophic for HL; higher = larger share of this subpopulation than in DMSO controls. Conditions: 10 µM; 24 h; SM minimal medium; subpopulation (auxotrophy): HL. The essentials: as §1
Experiment [12] has the same test system. Put plainly: z-score of subpopulation abundance vs DMSO median, subpopulation auxotrophic for HLU; higher = larger share of this subpopulation than in DMSO controls. The conditions noted are these: 10 µM; 24 h; SM minimal medium; subpopulation (auxotrophy): HLU. The method in brief:
as §1

Experiment [13] has the same test system. Put plainly: z-score of subpopulation abundance vs DMSO median, subpopulation auxotrophic for HLM; higher = larger share of this subpopulation than in DMSO controls. Conditions: 10 µM; 24 h; SM minimal medium; subpopulation (auxotrophy): HLM. The method in brief:
as §1

For experiment [14] the test system is unchanged. As to the kind of experiment: z-score of subpopulation abundance vs DMSO median, subpopulation auxotrophic for HUM; higher = larger share of this subpopulation than in DMSO controls. The conditions noted are these: 10 µM; 24 h; SM minimal medium; subpopulation (auxotrophy): HUM. The essentials: as §1
Experiment [15] shares this test system. Put plainly: z-score of subpopulation abundance vs DMSO median, subpopulation auxotrophic for LUM; higher = larger share of this subpopulation than in DMSO controls. The conditions noted are these: 10 µM; 24 h; SM minimal medium; subpopulation (auxotrophy): LUM. The method in brief: as §1
The test system is the same in experiment [16]. As to the kind of experiment: z-score of subpopulation abundance vs DMSO median, subpopulation auxotrophic for HLUM; higher = larger share of this subpopulation than in DMSO controls. Conditions: 10 µM; 24 h; SM minimal medium; subpopulation (auxotrophy): HLUM. The method in brief: as §1
Experiment [17] has the same test system. Put plainly: z-score of subpopulation abundance vs DMSO median, subpopulation auxotrophic for LM; higher = larger share of this subpopulation than in DMSO controls. Conditions: 10 µM; 24 h; SM minimal medium; subpopulation (auxotrophy): LM. The essentials: as §1

In turn, `CCCCOc1cc(C(=O)NCCN(CC)CC)c2ccccc2n1` [Dibucaine HCl] displayed a mean cell size in [1] of 12.3 ± 0.24. Further, the “z-score of prototroph abundance” value in experiment [2] was 0.15. For the same compound, the “z-score of subpopulation abundance” value in [3] is -0.03; in experiment [4], -0.47; in experiment [5], 0.46; in experiment [6], -0.92; in [7], -0.21; in experiment [8], -0.88. In addition, the “z-score of subpopulation abundance” value was -0.13 in experiment [9]; 0.1 in experiment [10]; -1.25 in [11]; -0.62 in [12]; -0.03 in experiment [13]; 0.03 in [14]. In addition, the entries for the “z-score of subpopulation abundance” value in experiment [15] and in [16] were -0.54 and -0.06, respectively.
In [1], `CC(C)(C)CC(C)(C)c1ccc(OCCOCC[N+](C)(C)Cc2ccccc2)cc1` [Benzethonium Chloride] showed a mean cell size of 11.7 ± 0.27. In experiment [2], the “z-score of prototroph abundance” value is 0.89. The “z-score of subpopulation abundance” value in [3] was -2.12; in experiment [4], -0.55; in [5], 0.39; in experiment [6], 0.3; in experiment [7], -0.86; in experiment [8] it was -1.27. The “z-score of subpopulation abundance” value in [9] was 0.13; in [10], -0.2; in [11], -0.38; in experiment [12], -0.61; in [13], -0.12; in [14], -0.76. Also, the “z-score of subpopulation abundance” value in experiment [15] is 0.65; in experiment [16], 0.07.
The compound `COc1ccc(Cl)cc1C(=O)NCCc1ccc(S(=O)(=O)NC(=O)NC2CCCCC2)cc1` [Glyburide (Glibenclamide)] returned a mean cell size in experiment [1] of 12.36 ± 0.11. Besides, the “z-score of prototroph abundance” value in [2] was -0.6. Besides, the “z-score of subpopulation abundance” value in experiment [3] was -0.21; in experiment [4], 1.58; in experiment [5], -0.59; in experiment [7], -0.07; in experiment [8] it was 0.56; in experiment [9], -0.2. Moreover, the “z-score of subpopulation abundance” value in experiment [10] was -0.02; in experiment [12], 0.43; in experiment [13], -0.04; in experiment [14], -0.09; in experiment [15], 1.11; in [16] it was 0.01.
In turn, `CCC(C)(Oc1ccc(C2(c3ccc(OC(C)(CC)C(=O)O)cc3)CCCCC2)cc1)C(=O)O` (stereo not given) [Clinofibrate] registered a mean cell size in experiment [1] of 13.24 ± 0.13. The “z-score of prototroph abundance” value in experiment [2] is 0.14. Further, the “z-score of subpopulation abundance” value was 0.41 in experiment [3]; -2.3 in [4]; 0.34 in [5]; 1.7 in experiment [6]; -0.18 in experiment [7]; -0.03 in experiment [8]. The “z-score of subpopulation abundance” value in experiment [9] is 0.11; in experiment [10], -2.08; in experiment [11], -0.48; in experiment [12], 0.73; in [13], 2.85; in [14], -0.82. In addition, the “z-score of subpopulation abundance” value in [15] is -1.09; in [16] it was 0.45.
In the case of `CC[C@H](C)C(=O)O[C@H]1CCC=C2C=C[C@H](C)[C@H](CC[C@@H]3C[C@@H](O)CC(=O)O3)[C@H]21` [Mevastatin], the mean cell size in experiment [1] stood at 11.6 ± 0.14. In addition, the “z-score of prototroph abundance” value in [2] was found to be 0.08. The “z-score of subpopulation abundance” value in [3] is -0.77; in [4] it was -0.41; in [5], 0.22; in experiment [6], -0.21; in experiment [7] it was 0.06; in experiment [8], -0.1. For the same compound, the “z-score of subpopulation abundance” value in experiment [9] is 0.2; in experiment [10] it was 0.52; in experiment [11], 0.72; in [12] it was 0.15; in experiment [13], -0.6; in [14], -0.29. The figures for the “z-score of subpopulation abundance” value in [15] and in [16] were -0.11 and -0.71, respectively.
As for `Cc1cccc(N(C)C(=S)Oc2ccc3ccccc3c2)c1` [Tolnaftate], the “z-score of prototroph abundance” value in experiment [2] came out at 0.3. In addition, the “z-score of subpopulation abundance” value in experiment [3] was -0.22; in experiment [4], -0.24; in experiment [5] it was -0.32; in [6] it was -1.13; in experiment [7], -0.35; in experiment [17] it was -0.04. Further, the “z-score of subpopulation abundance” value in experiment [8] is -0.59; in experiment [9], -0.22; in experiment [10], -0.08; in experiment [11], -0.75; in [12] it was -0.38; in experiment [13], -0.75. Besides, the “z-score of subpopulation abundance” value was -0.16 in experiment [14], -0.11 in [15] and -1.09 in experiment [16].
On to `CCCCCCCCCCCC(=O)O` [Lauric Acid], for which the mean cell size in [1] stood at 12.2 ± 0.16. For the same compound, the “z-score of prototroph abundance” value in experiment [2] came to 0.84. For the same compound, the “z-score of subpopulation abundance” value was -1.03 in [3]; -0.6 in experiment [4]; -1.48 in experiment [6]; -0.2 in [7]; -0.82 in experiment [8]; -0.42 in experiment [9]. In addition, the “z-score of subpopulation abundance” value in [10] is 0.3; in [11], -1.05; in experiment [12] it was -0.82; in experiment [13] it was -1.21; in experiment [14] it was -0.04; in experiment [15] it was -0.68. In [16], the “z-score of subpopulation abundance” value was -0.48.
On to `O=C1Nc2ccccc2C1=O` [Isatin], for which, in [2], the “z-score of prototroph abundance” value is -0.13. Besides, the “z-score of subpopulation abundance” value was -0.49 in experiment [3]; -0.04 in [4]; 0.43 in [5]; 0.05 in experiment [6]; 0.53 in [7]; -0.62 in experiment [17]. The “z-score of subpopulation abundance” value is -0.24 in [8]; 0.91 in experiment [9]; 0.51 in experiment [10]; -0.64 in experiment [11]; 0.06 in experiment [12]; -1.17 in experiment [13]. The “z-score of subpopulation abundance” value was 0.2 in experiment [14], -0.31 in experiment [15] and -0.52 in experiment [16].
